Among the data in PubChem BioAssay (NCI) are growth inhibition values, retold here.

About 79,000 compounds went through this panel and 15% of them were active in at least one assay; those are over-represented in the sample as a whole. Values without a mark were called inactive. Active and inactive are the calls of the source. Cut-off read from the data, not from the text of the source: active = growth inhibition above about 70%; inactive = the rest.

Experiment [1] is described as follows: NCI Yeast Anticancer Drug Screen. Data for the rad50 strain (AID 155).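 Note: 0% = growth of vehicle-only cultures of the same strain.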 Particulars: S. cerevisiae rad50 strain growth inhibition, stronger effect = higher value. The gist of the method: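 Yeast carrying a defined DNA repair defect were exposed to test compounds, and growth was compared with vehicle-treated controls to give percent inhibition.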
Experiment [2] can be described thus: NCI Yeast Anticancer Drug Screen. Data for the mec2-1 strain (AID 157). Particulars: S. cerevisiae mec2-1 strain, stronger effect = higher value. The method in brief:
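Growth inhibition is read against vehicle-treated controls after compound exposure of the mec2-1 yeast strain, which is defective in DNA damage repair or cell cycle control.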

Experiment [3] in a line: NCI Yeast Anticancer Drug Screen. Data for the sgs1 mgt1 strain (AID 161).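 Note: 0% = growth of cultures given vehicle only.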 The conditions noted are these: S. cerevisiae sgs1 mgt1 strain, stronger effect = higher value. The method in brief:
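Yeast cells carrying a defined DNA-repair defect were exposed to test compounds. Growth inhibition was measured relative to vehicle-treated controls.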

The nature of experiment [4]: NCI Yeast Anticancer Drug Screen. Data for the cln2 rad14 strain (AID 165).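 Note: 0% = growth equal to vehicle treated cultures.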 The conditions noted are these: S. cerevisiae cln2 rad14 strain, stronger effect = higher value. The gist of the method: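 Growth inhibition, relative to vehicle-treated controls, is the read-out. The test organism is a yeast strain with defined genetic alterations, cln2 rad14.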
Experiment [5] in a line: NCI Yeast Anticancer Drug Screen. Data for the bub3 strain (AID 167). Particulars: S. cerevisiae bub3 mutant strain, stronger effect = higher value. The method in brief:
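Compounds were applied to a genetically altered yeast strain carrying a cell-cycle control defect. Growth inhibition was scored against vehicle-treated controls.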

Experiment [6] is described as follows: NCI Yeast Anticancer Drug Screen. Data for the mlh1 rad18 strain (AID 175). The conditions noted are these: S. cerevisiae mlh1 rad18 strain growth inhibition, stronger effect = higher value. The gist of the method:
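Cells of a genetically altered yeast strain, deficient in DNA damage repair, were treated with compound. Their growth was then compared with that of vehicle-treated cultures to give inhibition.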

[7] abbreviates: at 5.0 µM (retest, dose inferred, filed as 0.5).
Setting [8] is: at 50.0 µM (retest, dose inferred, filed as 5.0).

Consider `O=C(CCN1CCOCC1)c1ccc(Oc2ccc(F)cc2)cc1`, for which the growth inhibition in experiment [1] (setting [7]) is 65%; in experiment [1] (setting [8]), 87% (active); in experiment [1] (at 50.0 µM), 67.2%; in experiment [2] (setting [7]), 64%; in experiment [2] (setting [8]) it was 95% (active); in experiment [2] (at 50.0 µM), 77% (active). In addition, the growth inhibition is 80% (active) in experiment [3] (setting [7]); 95% (active) in experiment [3] (setting [8]); 85.2% (active) in experiment [3] (at 50.0 µM); 64% in experiment [4] (setting [7]); 66% in experiment [4] (setting [8]); 78.1% (active) in experiment [4] (at 50.0 µM). The growth inhibition in experiment [5] (setting [7]) was 88% (active); in experiment [5] (setting [8]) it was 98% (active); in experiment [5] (at 50.0 µM), 85.4% (active); in experiment [6] (setting [7]) it was 74% (active); in experiment [6] (setting [8]) it was 90% (active); in experiment [6] (at 50.0 µM), 88% (active).

With `CC(C)(C)N=C=NC(c1ccccc1)(c1ccccc1)c1ccccc1`, the growth inhibition is -3% in experiment [1] (setting [7]); -21% in experiment [1] (setting [8]); -1.9% in experiment [1] (at 50.0 µM); -9% in experiment [2] (setting [7]); -7% in experiment [2] (setting [8]); -6.1% in experiment [2] (at 50.0 µM). For the same compound, the growth inhibition was -6% in experiment [3] (setting [7]); -24% in experiment [3] (setting [8]); 2.45% in experiment [3] (at 50.0 µM); -1% in experiment [4] (setting [7]); -18% in experiment [4] (setting [8]); 42.5% in experiment [4] (at 50.0 µM). The growth inhibition in experiment [5] (setting [7]) was -6%; in experiment [5] (setting [8]) it was -22%; in experiment [5] (at 50.0 µM), 4.5%; in experiment [6] (setting [7]), 11%; in experiment [6] (setting [8]), 1%; in experiment [6] (at 50.0 µM), -3.25%.

As for `N#CCCN(CCC#N)Cc1cc(-c2ccccc2)ccc1O`, the growth inhibition in experiment [1] (setting [7]) was 5%; in experiment [1] (setting [8]) it was 55%; in experiment [1] (at 50.0 µM), 87.5% (active); in experiment [2] (setting [7]), 1%; in experiment [2] (setting [8]), 19%; in experiment [2] (at 50.0 µM) it was 55%. For the same compound, the growth inhibition in experiment [3] (setting [7]) was -2%; in experiment [3] (setting [8]) it was 59%; in experiment [3] (at 50.0 µM), 59.5%; in experiment [4] (setting [7]) it was -8%; in experiment [4] (setting [8]), -8%; in experiment [4] (at 50.0 µM) it was -14.9%. For the same compound, the growth inhibition in experiment [5] (setting [7]) was 1%; in experiment [5] (setting [8]), 44%; in experiment [5] (at 50.0 µM), 85.2% (active); in experiment [6] (setting [7]), -9%; in experiment [6] (setting [8]), 28%; in experiment [6] (at 50.0 µM), 82.2% (active).

Consider `O=[N+]([O-])c1ccc(C(Cl)Cc2ccc(Cl)cc2)cc1` (stereo not given), for which the growth inhibition is 10% in experiment [1] (setting [7]); 66% in experiment [1] (setting [8]); 90.2% (active) in experiment [1] (at 50.0 µM); 7% in experiment [2] (setting [7]); 64% in experiment [2] (setting [8]); 82.5% (active) in experiment [2] (at 50.0 µM). For the same compound, the growth inhibition is 22% in experiment [3] (setting [7]); 91% (active) in experiment [3] (setting [8]); 93.7% (active) in experiment [3] (at 50.0 µM); -8% in experiment [4] (setting [7]); 61% in experiment [4] (setting [8]); 62.6% in experiment [4] (at 50.0 µM). The growth inhibition was 20% in experiment [5] (setting [7]); 82% (active) in experiment [5] (setting [8]); 94.3% (active) in experiment [5] (at 50.0 µM); -18% in experiment [6] (setting [7]); 71% (active) in experiment [6] (setting [8]); 89.1% (active) in experiment [6] (at 50.0 µM).

Take `CC(C)Nc1nc(NC(C)C)c2cnn(-c3ccccc3)c2n1`: the growth inhibition in experiment [1] (setting [7]) is 0%; in experiment [1] (setting [8]) it was 55%; in experiment [1] (at 50.0 µM), 96.7% (active); in experiment [2] (setting [7]), 1%; in experiment [2] (setting [8]) it was 69%; in experiment [2] (at 50.0 µM), 83.9% (active). The growth inhibition in experiment [3] (setting [7]) was 2%; in experiment [3] (setting [8]), 95% (active); in experiment [3] (at 50.0 µM), 98.5% (active); in experiment [4] (setting [7]) it was -10%; in experiment [4] (setting [8]) it was 24%; in experiment [4] (at 50.0 µM) it was 88.3% (active). Further, the growth inhibition was 1% in experiment [5] (setting [7]); 68% in experiment [5] (setting [8]); 81.7% (active) in experiment [5] (at 50.0 µM); 3% in experiment [6] (setting [7]); 74% (active) in experiment [6] (setting [8]); 95.5% (active) in experiment [6] (at 50.0 µM).

With `CC1CC(OC(=O)Nc2ccccc2)CC(C)(C)C1` (stereo not given), the growth inhibition was -33% in experiment [1] (setting [7]); 76% (active) in experiment [1] (setting [8]); 78.8% (active) in experiment [1] (at 50.0 µM); 9% in experiment [2] (setting [7]); 74% (active) in experiment [2] (setting [8]); 80.6% (active) in experiment [2] (at 50.0 µM). In addition, the growth inhibition in experiment [3] (setting [7]) was -6%; in experiment [3] (setting [8]), 87% (active); in experiment [3] (at 50.0 µM) it was 91.5% (active); in experiment [4] (setting [7]), 4%; in experiment [4] (setting [8]), 81% (active); in experiment [4] (at 50.0 µM) it was 66.8%. Further, the growth inhibition is 10% in experiment [5] (setting [7]); 83% (active) in experiment [5] (setting [8]); 90.3% (active) in experiment [5] (at 50.0 µM); 4% in experiment [6] (setting [7]); 87% (active) in experiment [6] (setting [8]); 85.6% (active) in experiment [6] (at 50.0 µM).

For `COC(=O)c1nnn(-c2cccc(C(F)(F)F)c2)c1C(=O)c1ccc(Cl)c(Cl)c1`, the growth inhibition was -3% in experiment [1] (setting [7]); 98% (active) in experiment [1] (setting [8]); 97.7% (active) in experiment [1] (at 50.0 µM); 8% in experiment [2] (setting [7]); 98% (active) in experiment [2] (setting [8]); 80% (active) in experiment [2] (at 50.0 µM). Moreover, the growth inhibition was -5% in experiment [3] (setting [7]); 99% (active) in experiment [3] (setting [8]); 97.7% (active) in experiment [3] (at 50.0 µM); 9% in experiment [4] (setting [7]); 95% (active) in experiment [4] (setting [8]); 59.2% in experiment [4] (at 50.0 µM). In addition, the growth inhibition in experiment [5] (setting [7]) was 16%; in experiment [5] (setting [8]) it was 98% (active); in experiment [5] (at 50.0 µM), 89.4% (active); in experiment [6] (setting [7]), 4%; in experiment [6] (setting [8]), 98% (active); in experiment [6] (at 50.0 µM), 97% (active).

`O=C1OC(c2ccc3c(c2)OCO3)Sc2ccccc21` (stereo not given): the growth inhibition in experiment [1] (setting [7]) is 11%; in experiment [1] (setting [8]), 24%; in experiment [1] (at 50.0 µM), 30.1%; in experiment [2] (setting [7]), -4%; in experiment [2] (setting [8]), -9%; in experiment [2] (at 50.0 µM), 9.85%. Besides, the growth inhibition in experiment [3] (setting [7]) is 1%; in experiment [3] (setting [8]) it was 10%; in experiment [3] (at 50.0 µM), 23.4%; in experiment [4] (setting [7]), -2%; in experiment [4] (setting [8]) it was 4%; in experiment [4] (at 50.0 µM), -2.5%. The growth inhibition in experiment [5] (setting [7]) was 9%; in experiment [5] (setting [8]), 52%; in experiment [5] (at 50.0 µM), 68.3%; in experiment [6] (setting [7]), -6%; in experiment [6] (setting [8]) it was 27%; in experiment [6] (at 50.0 µM), 25.8%.

Regarding `Cc1ccccc1Sc1ccccc1[N+](=O)[O-]`, the growth inhibition is 2% in experiment [1] (setting [7]); 35% in experiment [1] (setting [8]); 12.9% in experiment [1] (at 50.0 µM); 1% in experiment [2] (setting [7]); 5% in experiment [2] (setting [8]); 12.8% in experiment [2] (at 50.0 µM). In addition, the growth inhibition was 0% in experiment [3] (setting [7]); 27% in experiment [3] (setting [8]); 26.1% in experiment [3] (at 50.0 µM); 5% in experiment [4] (setting [7]); 7% in experiment [4] (setting [8]); 11.1% in experiment [4] (at 50.0 µM). In addition, the growth inhibition in experiment [5] (setting [7]) was -1%; in experiment [5] (setting [8]) it was 8%; in experiment [5] (at 50.0 µM), 20.6%; in experiment [6] (setting [7]) it was 2%; in experiment [6] (setting [8]), 39%; in experiment [6] (at 50.0 µM) it was 74.5% (active).

For the compound `CCCC(C)OC(=O)Nc1cccc(Cl)c1` (stereo not given), the growth inhibition in experiment [1] (setting [7]) was -15%; in experiment [1] (setting [8]) it was 3%; in experiment [1] (at 50.0 µM) it was 98.4% (active); in experiment [2] (setting [7]) it was -4%; in experiment [2] (setting [8]), -7%; in experiment [2] (at 50.0 µM) it was 98.2% (active). In addition, the growth inhibition was -2% in experiment [3] (setting [7]); -10% in experiment [3] (setting [8]); 98.9% (active) in experiment [3] (at 50.0 µM); -29% in experiment [4] (setting [7]); -1% in experiment [4] (setting [8]); 97.9% (active) in experiment [4] (at 50.0 µM). In addition, the growth inhibition is -21% in experiment [5] (setting [7]); 1% in experiment [5] (setting [8]); 97.5% (active) in experiment [5] (at 50.0 µM); -20% in experiment [6] (setting [7]); 16% in experiment [6] (setting [8]); 97.6% (active) in experiment [6] (at 50.0 µM).
